Test results reported in PubChem BioAssay AID602410 (Johns Hopkins Ion Channel Center, 2012).
About 2,800 (0.82%) of roughly 340,000 compounds were called active.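 How the source made its calls: active means B-score under library mean minus 4 SD, starting fluorescence ratio at most library mean plus 5 SD; inactive means the rest.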 The list comes from a sample in which actives are over-represented; it also holds similar structures and randomly drawn compounds.

Molecular target: Potassium channel subfamily K member 3 (Homo sapiens) (UniProt O14649)
Sequence (O14649 whole entry, looked up): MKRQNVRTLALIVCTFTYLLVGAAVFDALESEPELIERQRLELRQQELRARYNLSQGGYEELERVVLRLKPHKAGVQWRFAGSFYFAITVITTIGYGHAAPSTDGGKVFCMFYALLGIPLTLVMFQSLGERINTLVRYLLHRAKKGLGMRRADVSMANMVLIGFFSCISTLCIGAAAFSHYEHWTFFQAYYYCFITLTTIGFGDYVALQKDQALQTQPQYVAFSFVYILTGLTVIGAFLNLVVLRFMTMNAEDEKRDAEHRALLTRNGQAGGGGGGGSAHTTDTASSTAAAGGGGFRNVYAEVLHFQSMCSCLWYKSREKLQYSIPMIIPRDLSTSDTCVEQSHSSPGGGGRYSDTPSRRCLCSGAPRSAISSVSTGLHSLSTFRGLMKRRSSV
Assay: blockers of TASK1 two-pore potassium channel – CHO cells, FluxOR thallium flux, B-score, primary screen (AID 602410);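 on B-score: more negative B-score means stronger inhibition of thallium flux through KCNK3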
Conditions: CHO-KCNK3 thallium flux, FluxOR fluorescence, at 10 µM; stronger effect = lower value

Row | Compound | B-score
1 | CCOC(=O)C1SC2(C(F)(F)C(F)F)CC1(O)c1c(c(OC)c3occc3c1OC)O2 (stereo not given) | -10.9 (active)
2 | CCCCC(=O)N/N=C/c1c(O)n(CC)c(=S)n(CC)c1=O | inactive
3 | CCC(=NCCCO)c1c(O)n(-c2ccc(OC)cc2)c(=O)[nH]c1=O | inactive
4 | COc1ccc(Br)cc1CNCCc1cccc(Cl)c1 | inactive
5 | COc1ccccc1C1=NCc2nnc(CSC)n2-c2ccc(Cl)cc21 | -9.71 (active)
6 | Cc1cc(C(=O)OCC(=O)Nc2c(F)cccc2F)c(C)n1C1CC1 | inactive
7 | CCOC(=O)C(O)(c1ccc(N=Cc2ccccc2O)c(C)c1)C(F)(F)F (stereo not given) | inactive
8 | CCCCCCN=C(CC)c1c(O)n(CCCC)c(=O)[nH]c1=O | -9.07 (active)
9 | CCCCn1c(O)c(C(CC)=NCc2ccco2)c(=O)[nH]c1=O | inactive
10 | CCN1CCN(Cc2cc(OC)c3c(c2)OCO3)CC1 | inactive
11 | CNCC(O)c1cc(F)c(OCc2ccccc2)c(OCc2ccccc2)c1F (stereo not given) | inactive
12 | COc1ccc(C(=O)C2CCCN(Cc3ccc(C)s3)C2)cc1OC (stereo not given) | inactive
13 | Oc1cc2c(cc1CN1CCN(c3ccccc3)CC1)OCO2 | inactive
14 | CC12CN3CC(C)(CN(C1)C3c1cccs1)C2 (stereo not given) | inactive
15 | CC(C)c1c(CN(C)C(C)Cc2ccccc2)n(C)n(-c2ccccc2)c1=O (stereo not given) | inactive
